For 38 compounds, outcome results are on record in PubChem BioAssay.

Structures are written as SMILES. Results with a measured potency or affinity are listed apart. Records with an inconclusive call do not appear. Active and inactive are the calls of the source.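 Rule for the calls, unless noted: active = signal drop whose fitted half-maximal concentration is at most twice the top valid dose, in every test run; inconclusive = mixed calls across runs, poor fit, or flat 30 to 70% inhibition; inactive = wrong direction, flat within 30%, or potency beyond limit.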

Assay [1] is described as follows: RMG-1 ovarian cancer cell viability loss – cherry-pick, dose response (AID 687029).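 Note: cells exposed to compound for 96 hours.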 Particulars: RMG-1 viability, CellTiterGlo ATP luminescence, 96 h; series mostly up to 35 µM. (Cellular ATP, detected with luciferase, serves as a proxy for viable cell number.)
Assay [2] can be described thus: CMV-driven luciferase expression suppression in HEK293 – cell-based, luminescence, dry powder, counter-screen for Pax8 inhibitor project, dose response (AID 743020;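 active = signal-lowering compounds whose fitted half-maximal concentration is at or below twice the top tested dose in every run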;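 note: HEK293 cells stably expressing the CMV luciferase reporter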). Conditions: HEK293 CMV-luciferase reporter, SteadyGlo luminescence, 24 h; series mostly up to 35 µM. For orientation: The purpose of a counterscreen is to sort out artefacts and off-target activity.
A short description of assay [3]: general cell-killing toxicity readout – plate reader, dry powder samples, cytotoxicity control for PAX8 inhibitor project, dose response (AID 743021; call rule not given here). Conditions: cell line, non-specific cytotoxicity counter-screen; series mostly up to 35 µM.

Take `C/C(=N\NC(=O)c1n[nH]c2c1CCC2)c1cccs1`: the result in assay [1] and in assay [2] was inactive.

For the compound `COc1ccc(/C=C2\CN(Cc3ccccc3)C/C(=C\c3ccc(OC)cc3OC)C2=O)c(OC)c1`, the result in assay [1] and in assay [2] was inactive.

As to `C(=C\c1ccc(C2[C@@H]3CN(Cc4ccc5c(c4)OCO5)C[C@H]2N3)cc1)/c1ccccc1` (stereo not given in full), the outcome in assay [1] and in assay [2] was inactive.

In the case of `CCOC(=O)c1c2c(n(Cc3ccccc3)c1C)C(=O)C(=O)c1ccccc1-2`, the outcome in assay [1] and in assay [2] was inactive.

Turning to `COc1cccc(/C=N/Nc2nc(Nc3ccc([N+](=O)[O-])cc3)nc(N3CCCC3)n2)c1O`, the result in assay [1] and in assay [2] was inactive.

Regarding `COc1ccc(CN(C)C[C@H]2OCCCC[C@H](C)Oc3ccc(NC(=O)Nc4ccc(C(F)(F)F)cc4)cc3C(=O)N([C@@H](C)CO)C[C@H]2C)cc1`, the call in assay [1] and in assay [2] was inactive.

Regarding `COc1ccc(N2C(=O)CC(Sc3nnnn3-c3ccc(F)cc3)C2=O)cc1` (stereo not given), the result in assay [1] and in assay [2] was inactive.

Turning to `O=C(NC(Nc1nc2ccc([N+](=O)[O-])cc2s1)(C(F)(F)F)C(F)(F)F)c1cccnc1`, the result in assay [1], in assay [2] and in assay [3] was inactive.

For `COc1ccc(OC)c(N(CCN2C(=O)c3ccccc3C2=O)C(=O)CCl)c1`, the result in assay [1] and in assay [2] was inactive.

As to `Cc1ccc(S(=O)(=O)c2ncccc2[N+](=O)[O-])cc1`, the compound was classed as inactive in assay [1] and in assay [2].

Turning to `CC(C)=CCC/C(C)=C/CN1C(=O)N(c2ccc(F)cc2)[C@H]2C[C@@H](c3ccccc3)[C@@H](C)[C@@H](C(=O)N3CCOCC3)C[C@H]21`, the compound was classed as inactive in assay [1] and in assay [2].

On to `COc1ccccc1N(C(C)=O)C1=C(Cl)C(=O)c2ccccc2C1=O`, for which the compound was classed as inactive in assay [1] and in assay [2].

Take `CCOc1ccc(NC(=O)Nc2cccc(C(=O)O)c2)cc1`: the compound was called inactive in assay [1] and in assay [2].

Take `O=[N+]([O-])c1c(Nc2cccc(O)c2)cc(Cl)c2nonc12`: the call in assay [1] and in assay [2] was inactive.

On to `O=C(NCCc1ccccc1)C(c1cccs1)N(C(=O)CCl)c1ccc(Cl)cc1` (stereo not given), for which the compound was called inactive in assay [1] and in assay [2].

As for `OC(c1cc(-c2ccc(C(F)(F)F)cc2)nc(C(F)(F)F)c1)C1CCCCN1` (stereo not given), the compound was called inactive in assay [1] and in assay [2].

For `Cc1ccc(C(=O)Nc2cnc3ccccc3c2)cc1`, the compound was classed as inactive in assay [1] and in assay [2].

As for `NC1=C(Cl)C(=O)c2ccc(S(N)(=O)=O)cc2C1=O`, the compound was called inactive in assay [1] and in assay [2].

`C#CC(=O)N(c1ccc(OC)cc1OC)C(C(=O)NC1CCCC1)c1cccs1` (stereo not given): the call in assay [1] and in assay [2] was inactive.

For `COc1ccc(S(=O)(=O)N(C)C[C@H]2Oc3ccc(NC(=O)Nc4ccc(C(F)(F)F)cc4)cc3C(=O)N([C@H](C)CO)C[C@@H]2C)cc1`, the outcome in assay [1], in assay [2] and in assay [3] was inactive.

As for `COc1ccc(Oc2ccc(/C=C/C(=O)c3cccc(OC)c3)cc2[N+](=O)[O-])cc1`, the call in assay [1] and in assay [2] was inactive.

`CCCCCCCN(C(=O)CCl)c1cccc(C)c1`: the call in assay [1] and in assay [2] was inactive.

Consider `CC(C)Nc1ccc(Nc2ccnc3cc4ccccc4cc23)cc1`, for which the call in assay [1] and in assay [2] was inactive.

With `COC(=O)C1=C(C)N(Cc2ccc(C(F)(F)F)cc2)C(=NCc2ccccc2)NC1c1cccc(F)c1` (stereo not given), the result in assay [1] and in assay [2] was inactive.

Regarding `Cc1nc2c(=O)n(C)c(=O)n(C)c2nc1Cl`, the result in assay [1] and in assay [2] was inactive.

With `COc1cccc(N2CCN(c3ncnc4c3cnn4-c3ccc(C)cc3C)CC2)c1`, the outcome in assay [1] and in assay [2] was inactive.

In the case of `CS(=O)(=O)c1ccc(C(=O)OCC(=O)NCc2cccs2)cc1[N+](=O)[O-]`, the call in assay [1] and in assay [2] was inactive.

Consider `CC(=O)N(C1=C(Cl)C(=O)c2ccccc2C1=O)C1CCCCC1`, for which the result in assay [1] and in assay [2] was inactive.

Regarding `C[C@H](NC(=O)c1ccco1)C(=O)Nc1cccc([N+](=O)[O-])c1`, the compound was classed as inactive in assay [1], in assay [2] and in assay [3].

Regarding `Cc1cccc(-n2ncc(Cl)c(Cl)c2=O)c1`, the result in assay [1] and in assay [2] was inactive.

As to `Cc1ccc(C(=O)O/N=C(\N)c2ccccn2)cc1`, the compound was classed as inactive in assay [1] and in assay [2].

Take `O=C(CCl)N=c1sccn1Cc1ccc(Cl)cc1Cl`: the result in assay [1] and in assay [2] was inactive.

Take `COC(=O)[C@@]12C[C@@H](CC(=O)N3CCN(C(=O)c4ccco4)CC3)C(=O)N(Cc3ccccc3)C1=CCC(C)(C)C2`: the outcome in assay [1], in assay [2] and in assay [3] was inactive.

As to `O=C1[C@@H]2Cc3c([nH]c4ccccc34)C(c3cccc(Br)c3)N2C(=O)CN1C1CCN(Cc2ccccc2)CC1` (stereo not given in full), the compound was classed as inactive in assay [1], in assay [2] and in assay [3].

Consider `COc1ccc(/C=C2\CN(Cc3ccccc3)C/C(=C\c3ccc(OC)c(O)c3)C2=O)cc1O`, for which the result in assay [1], in assay [2] and in assay [3] was inactive.

In the case of `O=C(CCc1ccc(S(=O)(=O)NCc2ccccc2)cc1)NCc1cccnc1`, the compound was classed as inactive in assay [1], in assay [2] and in assay [3].

Consider `CC(/C=C1\SC(=O)N(CC(=O)Nc2ccc(O)cc2)C1=O)=C\c1ccccc1`, for which the compound was classed as inactive in assay [1], in assay [2] and in assay [3].

With `CSc1ccc(COC(=O)c2cc([N+](=O)[O-])ccc2N2CCOCC2)cc1`, the result in assay [1], in assay [2] and in assay [3] was inactive.
